Laboratory results as given in article PMC5540273 (PLoS ONE, 2017).

Experiments:
Settings in all cases: concentration: 1 μM,replicates: in singlicate; n = 1
ERK1 = system: T1, ERK1
T1 construct: gene MAPK3

ERK2 = system: T2, ERK2
T2 construct: gene MAPK1

ERK3 = system: T3, ERK3
T3 construct: gene MAPK6

ERK4 = system: T4, ERK4
T4 construct: gene MAPK4

ERK5 = system: T5, ERK5
T5 construct: gene MAPK7

ERK8 = system: T6, ERK8
T6 construct: gene MAPK15

ERN1 = system: ERN1
FAK = system: T7, FAK
T7 construct: gene PTK2

FER = system: FER
FES = system: FES
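Note: KINOMEscan kinase panel screen.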

Compound	%Inh (ERK1) [%]	%Inh (ERK2) [%]	%Inh (ERK3) [%]	%Inh (ERK4) [%]	%Inh (ERK5) [%]	%Inh (ERK8) [%]	%Inh (ERN1) [%]	%Inh (FAK) [%]	%Inh (FER) [%]	%Inh (FES) [%]
C[C@@H](Oc1cc(-n2cnc3cc(-c4cnn(C)c4)ccc32)sc1C(N)=O)c1ccccc1Cl [GSK580432]	0	0	10	10	0	64	3	0	38	18
O=C(Nc1ccc(Oc2ccc3nc(NC(=O)C4CC4)cn3n2)c(F)c1)c1cccn(-c2ccccc2)c1=O	0	10	0	5	21	9	0	13	37	13
Cn1ccc2ncnc(Oc3ccc(NC(=O)Nc4cnn(C(C)(C)C)c4)c(Cl)c3)c21	19	4	0	1	7	25	26	0	0	13
CC(C)c1nc(-c2cccc(NS(=O)(=O)c3ccccc3)c2)c(-c2ccnc(Nc3ccc4c(c3)CN(C)CC4)n2)s1 [GSK1649598]	0	0	0	43	11	0	63	0	23	0
Cc1cccc2c(-c3ccncc3)c(-c3ccc(F)cc3)nn12.Cl [GW461487]	0	0	5	15	0	0	7	0	4	0
N#Cc1cccc(C(=O)NC2CCN(c3ccnc(Nc4ccc(F)cc4)n3)C2)c1 (stereo not drawn) [GSK1379708]	0	10	9	0	0	0	0	0	30	2
CCOC(=O)N1CCC(n2cnc(-c3ccc(F)cc3)c2-c2ccnc(N)n2)CC1 [SB-219952]	0	0	0	8	0	0	19	0	20	0
C[C@@H]1CNc2c(sc3ccc4nc(-c5ccc(O)cc5)ccc4c23)C(=O)N1	0	16	0	13	8	3	10	6	0	4
Cc1ccc(Nc2ccnc(Nc3ccc4c(c3)CS(=O)(=O)C4)n2)cc1O.Cl [GW579362]	0	0	51	48	0	18	42	65	52	2
CS(=O)(=O)c1cccc(CNc2nc(Nc3ccc4c(c3)[C@@H]3C[C@@H]4CNC3=O)ncc2C(F)(F)F)c1	24	44	0	0	7	99.6	17	100	93.4	85
Cc1cccc(-c2nc(Nc3ccncc3)c3sccc3n2)n1 [GW869641]	5	18	3	26	0	2	32	2	9	7
O=C(Nc1cccc(C(F)(F)F)c1)c1cccc(Oc2ccc3nccn3n2)c1	7	7	0	2	22	4	29	38	5	0
COc1ccc(Nc2nccc(N3CCC(NC(=O)c4cccc(C#N)c4)C3)n2)cc1 (stereo not drawn) [GSK1379730]	1	26	0	0	0	30	0	0	27	0
Cn1ccc2ncnc(Oc3ccc(NC(=O)Nc4cccc(C(F)(F)F)c4)c(Cl)c3)c21	0	18	0	10	12	11	15	41	0	9
CS(=O)c1ccc(-c2coc3ccc(-c4n[nH]c(=O)o4)cc23)cc1 (stereo not drawn)	7	1	0	0	0	44	0	0	0	0
Cc1ccc(C(=O)Nc2ccc(Oc3ccc4nc(NC(=O)C5CC5)cn4c3)c(F)c2)c(=O)n1-c1ccccc1	0	0	0	0	0	34	0	3	75	48
O=C(Nc1n[nH]c2cc(-c3ccco3)ccc12)C1CC1 [SB-737447]	0	0	0	3	0	72	9	3	0	1

Compound	%Inh (ERK1) [%]	%Inh (ERK2) [%]	%Inh (ERK3) [%]	%Inh (ERK4) [%]	%Inh (ERK5) [%]	%Inh (ERK8) [%]	%Inh (ERN1) [%]	%Inh (FAK) [%]	%Inh (FER) [%]	%Inh (FES) [%]
CC(=O)c1c(-c2ccncc2)[nH]c(-c2ccncc2)c1C [GW493036]	3	0	0	0	0	96.5	0	0	2	0
CCCC(=O)Nc1n[nH]c2ncccc12 [SB-601436]	0	0	0	0	0	0	0	0	0	12
O=C(Nc1ccccc1)c1cccc(Oc2ccc3nccn3n2)c1	0	0	0	77	0	0	22	0	2	6
COC(=O)c1cccc(NC(=O)NC2CCN(c3ccnc(NCc4ccc(F)cc4)n3)CC2)c1 [GSK1379860]	0	14	14	0	22	35	0	0	10	1
Cc1n[nH]c2cc(Nc3ccnc(Nc4cccc(CN5CCOCC5)c4)n3)ccc12 [GW682569]	0	0	0	22	7	0	24	0	8	0
CC(C)S(=O)(=O)N1CCN(Cc2ccc3c(c2)nc(NC(=O)c2ccsc2)n3C[C@H](O)c2ccccc2)CC1 [GW635815]	0	0	1	0	0	0	4	29	39	15
CS(=O)(=O)Nc1ccc(-c2ccnc3[nH]ccc23)cc1 [GSK993273]	0	0	0	13	0	0	25	0	16	0
CCn1c(-c2nonc2N)nc2cncc(Br)c21 [SB-738004]	0	6	0	19	6	0	19	9	10	8
O=C(NCC1CC1)c1ccc(-c2cc(C(=O)NC3CC3)ccc2F)cc1 [GW810445]	0	0	0	0	1	0	0	3	0	0
O=C(NOCC1CC1)c1cc(Br)c(F)c(F)c1Nc1ccc(I)cc1Cl	0	0	0	0	0	8	0	0	11	0
Nc1nccc(-c2ccc3c(N)n[nH]c3c2)n1 [GSK1034945]	0	0	0	8	0	49	0	0	0	0
COc1cccc(C2=C(Nc3cccc(Cl)c3)C(=O)NC2=O)c1 [SB-341556]	3	0	0	17	0	71	10	0	0	0
Cn1cc(-c2cccc3c(N)c(C(N)=O)nnc23)cn1	5	27	0	0	0	0	33	21	8	8
O=c1[nH]cc(-c2ccc(O)cc2)c2sc(-c3ccncc3)cc12 [GSK1033723]	0	0	11	1	0	0	0	0	1	13
C[C@@H]1CNc2c(sc3ccc4nc(-c5ccncc5)ccc4c23)C(=O)N1	0	6	0	16	15	24	0	0	20	9
Cn1ccc2ncnc(Oc3ccc(NC(=O)Nc4cccc(C(F)(F)F)c4)c(F)c3)c21	0	19	0	14	11	74	0	34	28	0
